The full ranking holds about 18,000 sequences; the median of “log2 normalized intensity” is about 0.39, and the highest 2% start at about 6.6. This excerpt belongs to a sample that is enriched for the highest values.

This experiment deals with T1, HNF4alpha2 (COS-7 nuclear extract) (Homo sapiens, UniProt P41235 1-474).
T1 sequence: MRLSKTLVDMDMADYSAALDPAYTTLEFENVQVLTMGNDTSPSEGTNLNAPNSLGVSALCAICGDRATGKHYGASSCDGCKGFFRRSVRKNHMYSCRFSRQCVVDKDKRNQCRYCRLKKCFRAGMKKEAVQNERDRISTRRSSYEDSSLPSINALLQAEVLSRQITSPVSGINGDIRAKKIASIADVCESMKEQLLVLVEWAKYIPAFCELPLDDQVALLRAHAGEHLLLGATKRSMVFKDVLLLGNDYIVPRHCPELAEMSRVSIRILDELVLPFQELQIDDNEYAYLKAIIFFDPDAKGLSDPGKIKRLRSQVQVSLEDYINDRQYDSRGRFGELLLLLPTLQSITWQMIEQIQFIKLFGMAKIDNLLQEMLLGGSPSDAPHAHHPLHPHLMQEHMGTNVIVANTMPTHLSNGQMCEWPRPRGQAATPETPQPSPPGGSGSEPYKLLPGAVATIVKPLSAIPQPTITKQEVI
Briefly: protein-binding microarray; COS-7 nuclear extract on double-stranded Agilent 4x180k PBM; binding buffer, salt, pH and temperature not given in the material; high values mean tight binding. As to conditions: chain copies: 2; label: 3' end of strand 1 on the slide; dsDNA, one strand shown. The method, boiled down: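 A custom Agilent SurePrint G3 4x180k array, spotted in quadruplicate with ~44,000 test sequences as ~60-nt oligonucleotides made double-stranded, was incubated with nuclear extracts. The extracts came from COS-7 cells transiently transfected by CaPO4 with a human HNF4α isoform expression vector. Bound HNF4α was imaged on an Agilent G2565CA scanner at 2-µm resolution, and the binding signal was taken as Agilent software's background-corrected, normalized gProcessedSignal.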
For the sequence “GGAGAAGTTTTATGGCAGGGTCGGAATGTCGCCTAGGGAGATTAGAGTATCGGTCGA”, the binding signal worked out at 1.55 log2 normalized intensity.
Under “TAACTCAAAATCTGCTCTGTCCTGAGATGTGCCTAGGGAGATTAGAGTATCGGTCGA” stands 1.06 log2 normalized intensity.
Under “TTTGGAATTTGACCTCATTTGCTCCCAGTGGCCTAGGGAGATTAGAGTATCGGTCGA” stands 3.85 log2 normalized intensity.
The figure for “CATGACCTTTGGACTGTGACCCCACCTCTCGCCTAGGGAGATTAGAGTATCGGTCGA” is 7.45 log2 normalized intensity; for “TTCCTGGATTGTGAAACACAGGACTTGATCGCCTAGGGAGATTAGAGTATCGGTCGA” it is 0.71 log2 normalized intensity; for “TTACATGCCTTATCTGGTTCAAAGGTCATTGCCTAGGGAGATTAGAGTATCGGTCGA” it is 7.65 log2 normalized intensity.
Regarding “GGGCAAATCTGAGGTCAAAGCTGTCAGAGAGCCTAGGGAGATTAGAGTATCGGTCGA”, the binding signal turned out to be -0.198 log2 normalized intensity.
For “GGAGTGACCCTGGGAGCAAAGGTCAAGAGTGCCTAGGGAGATTAGAGTATCGGTCGA”, the binding signal was 6.55 log2 normalized intensity.
Under “TTGAAAGTTTGGTGGACTTTGGCCGTGAAGGCCTAGGGAGATTAGAGTATCGGTCGA” stands 6.79 log2 normalized intensity.
The figure for “AGGGATTCCTGAAGATCGCAGACTTTGGACGCCTAGGGAGATTAGAGTATCGGTCGA” is 5.66 log2 normalized intensity; for “AGCCACCGCGCCCCGCCCCCAGTGCACCTTGCCTAGGGAGATTAGAGTATCGGTCGA” it is 5.11 log2 normalized intensity.
Under “AGTGGTTTAAAAACTTATCTTGTGACCTTTGCCTAGGGAGATTAGAGTATCGGTCGA” stands 6.81 log2 normalized intensity; under “CACACTGCAGCAAAACTTTAGGACTTTGAAGCCTAGGGAGATTAGAGTATCGGTCGA”, 3.31 log2 normalized intensity.
In the case of “ATTTATCAAGATGAACTTTGACCCACCTACGCCTAGGGAGATTAGAGTATCGGTCGA”, the binding signal is 8.26 log2 normalized intensity.
Under “CACATTCCTAGACCTTTGACCTTTATACCTGCCTAGGGAGATTAGAGTATCGGTCGA” stands 7.82 log2 normalized intensity.
Under “GCGTGAGCCACCGCGCCCCGCCCCCAGTGCGCCTAGGGAGATTAGAGTATCGGTCGA” stands 5.65 log2 normalized intensity; under “CTCATTCTTGGAATGCATTGCAAGTCGTATGCCTAGGGAGATTAGAGTATCGGTCGA”, 1.17 log2 normalized intensity; under “CAGTGGTAACCACAGTACTGTCTTTTTGCCGCCTAGGGAGATTAGAGTATCGGTCGA”, -0.854 log2 normalized intensity.
Consider “CATGCAATCACACTAATCTGTCAGAAAACCGCCTAGGGAGATTAGAGTATCGGTCGA”, for which the binding signal was -0.731 log2 normalized intensity.
For “ATGATTGACAGGTTATTTCAATTACAAAGCGCCTAGGGAGATTAGAGTATCGGTCGA”, the binding signal is 1.06 log2 normalized intensity.
Under “CCTCTCTCTCTCTCTCTCACACACACACACGCCTAGGGAGATTAGAGTATCGGTCGA” stands 2.09 log2 normalized intensity; under “TTTGCCATTTGGAGAGAGTTTGGCCCCAGTGCCTAGGGAGATTAGAGTATCGGTCGA”, 2.44 log2 normalized intensity.
For “GCCAAGCTCTGGGCTAGTCCCTGAGTATTAGCCTAGGGAGATTAGAGTATCGGTCGA”, the binding signal is -0.902 log2 normalized intensity.
The figure for “CTCTCGTCACCTCCACCCACCCGTGCATCAGCCTAGGGAGATTAGAGTATCGGTCGA” is 4.68 log2 normalized intensity; for “GTCTGACCAACCTGTCCAAAGGTCATCTGTGCCTAGGGAGATTAGAGTATCGGTCGA” it is 7.04 log2 normalized intensity.
Under “GCCTGTCAGGCCCAGAAACACTGAACCTTGGCCTAGGGAGATTAGAGTATCGGTCGA” stands 1.63 log2 normalized intensity; under “AGGTACAAACATACTTAGGATTTTTGTGCCGCCTAGGGAGATTAGAGTATCGGTCGA”, 0.442 log2 normalized intensity; under “TCTCTGGGTCAAAGGTCATCGCACCGGCAGGCCTAGGGAGATTAGAGTATCGGTCGA”, 7.15 log2 normalized intensity.
The figure for “AGGGGCTATTTCTGACCTTTGCACCAGAGAGCCTAGGGAGATTAGAGTATCGGTCGA” is 6.87 log2 normalized intensity; for “TTTGAAGTTTAGAGATGCCTATAGGGTCTTGCCTAGGGAGATTAGAGTATCGGTCGA” it is 0.736 log2 normalized intensity; for “ATGGTTTGACCCTGCGATAAGTAGATACCAGCCTAGGGAGATTAGAGTATCGGTCGA” it is 0.964 log2 normalized intensity.
On to “AATTGACCTTTGATCACTCATGGGCAAGATGCCTAGGGAGATTAGAGTATCGGTCGA”, for which the binding signal is 5.65 log2 normalized intensity.
Under “CTGCCAAAGCTCACAGATGTGGAATGAAACGCCTAGGGAGATTAGAGTATCGGTCGA” stands -0.0699 log2 normalized intensity; under “AGTCCCTGTCCCTTCTTGGCAAGTTAATGTGCCTAGGGAGATTAGAGTATCGGTCGA”, 1.94 log2 normalized intensity; under “CCCTTGGAATGTGACCTTAGACCCCTGAATGCCTAGGGAGATTAGAGTATCGGTCGA”, 5.74 log2 normalized intensity.
In the case of “TATGCCCCCCCACCCCACACACACACAGCAGCCTAGGGAGATTAGAGTATCGGTCGA”, the binding signal stood at 6.17 log2 normalized intensity.
Regarding “AACCTTTGCCCCAGCTGTCACCCAGCCAGAGCCTAGGGAGATTAGAGTATCGGTCGA”, the binding signal is 3.68 log2 normalized intensity.
With “GACAAAGGTCATTCATGTGCAGGTTGGAATGCCTAGGGAGATTAGAGTATCGGTCGA”, the binding signal was determined as 2.77 log2 normalized intensity.
Under “TGCCCTGGACATATTTGTCTTCCTATCTCCGCCTAGGGAGATTAGAGTATCGGTCGA” stands 0.887 log2 normalized intensity; under “TAACTTACAGTGCACTTTGACCGCTCATTTGCCTAGGGAGATTAGAGTATCGGTCGA”, 5.83 log2 normalized intensity; under “CCCTCGACCTTTGCCCTCCATAAGGGGGAGGCCTAGGGAGATTAGAGTATCGGTCGA”, 6.24 log2 normalized intensity.
The figure for “CTGATTTAGCTATTTGACCTTCGGCCTCAAGCCTAGGGAGATTAGAGTATCGGTCGA” is 8.16 log2 normalized intensity.
The figure for “CATTGACTTTGCCTTTTGGCTAAAGTCCAAGCCTAGGGAGATTAGAGTATCGGTCGA” is 4.16 log2 normalized intensity.
With “TTCCAGAGCCTTCAAAGGAAAGCAGGTGTTGCCTAGGGAGATTAGAGTATCGGTCGA”, the binding signal amounted to 0.55 log2 normalized intensity.
Under “ACCAGCGTAATTCTGGCTCTTTGAGTGGTTGCCTAGGGAGATTAGAGTATCGGTCGA” stands 0.76 log2 normalized intensity.

Values taken from publication PMC10726135, “HNF4α isoforms regulate the circadian balance between carbohydrate and lipid metabolism in the liver”.
